# PubChem BioAssay AID1159580 (chemical genetic matrix, 2015)
# Hit rate of the full screen: of about 5,500 compounds, about 2,000 (36%) were called active. About 18% were inconclusive and are not listed. The list shows a part of the results. Values without a mark were called inactive. Rule as the data show it: active = normalized growth mostly below about 0.91 (no sharp cut-off); inconclusive = no clear call, values can overlap the other calls; inactive = mostly above about 0.92.
# Test: chemical genetic growth profiling, strain panel (AID 1159580);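 also: tested at 20 µM; growth read once vehicle control cultures reached saturation at 30 °C; 1 = growth at the plate median or of vehicle wells; lower values mean less growth of the strain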
# Conditions: growth OD
# [1] = S. cerevisiae deletion strains, locus YHR030C, strain SLT2, hits give low values
# [2] = S. cerevisiae deletion strains, locus YHR079C, strain IRE1, hits give low values
# [3] = S. cerevisiae deletion strains, locus YJL095W, strain BCK1, hits give low values
# [4] = S. cerevisiae deletion strains, locus YJR066W, strain TOR1, hits give low values
# [5] = S. cerevisiae deletion strains, locus YLR113W, strain HOG1, hits give low values
# [6] = S. cerevisiae deletion strains, locus YNL183C, strain NPR1, hits give low values
# [7] = S. cerevisiae deletion strains, locus YOR231W, strain MKK1, hits give low values
# [8] = S. cerevisiae deletion strains, locus YPL256C, strain CLN2, hits give low values
# [9] = S. cerevisiae deletion strains, locus YAL013W, strain DEP1, hits give low values
# [10] = S. cerevisiae deletion strains, locus YGR078C, strain PAC10, hits give low values
# [11] = S. cerevisiae deletion strains, locus YNL128W, strain TEP1, hits give low values
# [12] = S. cerevisiae deletion strains, locus YPL241C, strain CIN2, hits give low values
structure (smiles),measurement,setting,value
CN1CCCC(n2nc(Cc3ccc(Cl)cc3)c3ccccc3c2=O)CC1 (stereo unspecified),normalized growth,"S. cerevisiae deletion strains, locus YAL021C, strain ccr4, hits give low values",1.01
same,normalized growth,"S. cerevisiae deletion strains, locus YAL026C, strain drs2, hits give low values",1
same,normalized growth,"S. cerevisiae deletion strains, locus YAL030W, strain snc1, hits give low values",0.999
same,normalized growth,"S. cerevisiae deletion strains, locus YBL061C, strain skt5, hits give low values",1
same,normalized growth,"S. cerevisiae deletion strains, locus YBR009C, strain hhf1, hits give low values",0.93
same,normalized growth,"S. cerevisiae deletion strains, locus YBR023C, strain chs3, hits give low values",1.02
same,normalized growth,"S. cerevisiae deletion strains, locus YBR171W, strain sec66, hits give low values",0.989
same,normalized growth,"S. cerevisiae deletion strains, locus YBR231C, strain swc5, hits give low values",0.984
same,normalized growth,"S. cerevisiae deletion strains, locus YBR279W, strain paf1, hits give low values",1.02
same,normalized growth,"S. cerevisiae deletion strains, locus YCL011C, strain gbp2, hits give low values",0.989
same,normalized growth,"S. cerevisiae deletion strains, locus YCL016C, strain dcc1, hits give low values",1.04
same,normalized growth,"S. cerevisiae deletion strains, locus YCL061C, strain MRC1, hits give low values",0.968
same,normalized growth,"S. cerevisiae deletion strains, locus YCL069W, strain vba3, hits give low values",0.988
same,normalized growth,"S. cerevisiae deletion strains, locus YCR088W, strain abp1, hits give low values",0.991
same,normalized growth,"S. cerevisiae deletion strains, locus YDL005C, strain med2, hits give low values",0.999
same,normalized growth,"S. cerevisiae deletion strains, locus YDL040C, strain nat1, hits give low values",1
same,normalized growth,"S. cerevisiae deletion strains, locus YDR001C, strain nth1, hits give low values",1
same,normalized growth,"S. cerevisiae deletion strains, locus YDR069C, strain doa4, hits give low values",0.996
same,normalized growth,"S. cerevisiae deletion strains, locus YDR137W, strain rgp1, hits give low values",1.25 [resistant] (active)
same,normalized growth,"S. cerevisiae deletion strains, locus YDR159W, strain sac3, hits give low values",0.912
same,normalized growth,"S. cerevisiae deletion strains, locus YDR195W, strain ref2",0.972
same,normalized growth,"S. cerevisiae deletion strains, locus YDR297W, strain sur2, hits give low values",0.99
same,normalized growth,"S. cerevisiae deletion strains, locus YDR334W, strain swr1, hits give low values",0.981
same,normalized growth,"S. cerevisiae deletion strains, locus YDR335W, strain msn5, hits give low values",1.01
same,normalized growth,"S. cerevisiae deletion strains, locus YDR392W, strain spt3, hits give low values",0.772
same,normalized growth,"S. cerevisiae deletion strains, locus YEL003W, strain gim4, hits give low values",0.948
same,normalized growth,"S. cerevisiae deletion strains, locus YEL037C, strain rad23, hits give low values",0.992
same,normalized growth,"S. cerevisiae deletion strains, locus YEL061C, strain CIN8 (second series), hits give low values",0.983
same,normalized growth,"S. cerevisiae deletion strains, locus YER015W, strain faa2, hits give low values",0.966
same,normalized growth,"S. cerevisiae deletion strains, locus YER016W, strain bim1, hits give low values",1.03
same,normalized growth,"S. cerevisiae deletion strains, locus YER111C, strain swi4, hits give low values",1.01
same,normalized growth,"S. cerevisiae deletion strains, locus YER155C, strain BEM2 (second series), hits give low values",0.884
same,normalized growth,"S. cerevisiae deletion strains, locus YFR010W, strain ubp6, hits give low values",0.941
same,normalized growth,"S. cerevisiae deletion strains, locus YGL167C, strain pmr1, hits give low values",0.982
same,normalized growth,"S. cerevisiae deletion strains, locus YGL173C, strain kem1, hits give low values",0.964
same,normalized growth,"S. cerevisiae deletion strains, locus YGL227W, strain vid30, hits give low values",1
same,normalized growth,"S. cerevisiae deletion strains, locus YGL240W, strain doc1, hits give low values",0.942
same,normalized growth,"S. cerevisiae deletion strains, locus YGL253W, strain hxk2, hits give low values",1.02
same,normalized growth,"S. cerevisiae deletion strains, locus YHR013C, strain ard1, hits give low values",0.994
same,normalized growth,"S. cerevisiae deletion strains, locus YHR027C, strain rpn1, hits give low values",0.944
same,normalized growth,[1],1.03
same,normalized growth,[2],1.02
same,normalized growth,"S. cerevisiae deletion strains, locus YHR142W, strain chs7, hits give low values",1.02
same,normalized growth,"S. cerevisiae deletion strains, locus YJL092W, strain hpr5, hits give low values",0.981
same,normalized growth,"S. cerevisiae deletion strains, locus YJL095W, strain BCK1 (second series), hits give low values",0.996
same,normalized growth,[3],0.979
same,normalized growth,"S. cerevisiae deletion strains, locus YJL115W, strain asf1, hits give low values",1.02
same,normalized growth,"S. cerevisiae deletion strains, locus YJL129C, strain trk1, hits give low values",1.07
same,normalized growth,"S. cerevisiae deletion strains, locus YJL154C, strain vps35, hits give low values",0.992
same,normalized growth,"S. cerevisiae deletion strains, locus YJL164C, strain tpk1, hits give low values",0.964
same,normalized growth,"S. cerevisiae deletion strains, locus YJL166W, strain qcr8, hits give low values",0.96
same,normalized growth,"S. cerevisiae deletion strains, locus YJL187C, strain SWE1, hits give low values",1.01
same,normalized growth,[4],0.99
same,normalized growth,"S. cerevisiae deletion strains, locus YKL160W, strain elf1, hits give low values",1.04
same,normalized growth,"S. cerevisiae deletion strains, locus YKR026C, strain gcn3, hits give low values",0.995
same,normalized growth,"S. cerevisiae deletion strains, locus YKR091W, strain srl3, hits give low values",1
same,normalized growth,"S. cerevisiae deletion strains, locus YLL001W, strain dnm1, hits give low values",0.958
same,normalized growth,"S. cerevisiae deletion strains, locus YLL026W, hits give low values",1
same,normalized growth,"S. cerevisiae deletion strains, locus YLL041C, strain sdh2, hits give low values",0.99
same,normalized growth,"S. cerevisiae deletion strains, locus YLR027C, strain aat2, hits give low values",1.01
same,normalized growth,[5],0.975
same,normalized growth,"S. cerevisiae deletion strains, locus YLR221C, strain rsa3, hits give low values",0.954
same,normalized growth,"S. cerevisiae deletion strains, locus YLR258W, strain gsy2, hits give low values",1.02
same,normalized growth,"S. cerevisiae deletion strains, locus YLR262C, strain YPT6 (second series), hits give low values",1.06
same,normalized growth,"S. cerevisiae deletion strains, locus YLR320W, strain mms22, hits give low values",0.905
same,normalized growth,"S. cerevisiae deletion strains, locus YLR342W, strain FKS1, hits give low values",1
same,normalized growth,"S. cerevisiae deletion strains, locus YLR357W, strain rsc2, hits give low values",0.949
same,normalized growth,"S. cerevisiae deletion strains, locus YLR370C, strain arc18, hits give low values",1.02
same,normalized growth,"S. cerevisiae deletion strains, locus YLR384C, strain iki3, hits give low values",0.996
same,normalized growth,"S. cerevisiae deletion strains, locus YML120C, strain ndi1, hits give low values",0.95
same,normalized growth,"S. cerevisiae deletion strains, locus YMR058W, strain fet3, hits give low values",0.961
same,normalized growth,"S. cerevisiae deletion strains, locus YMR125W, strain sto1, hits give low values",0.983
same,normalized growth,"S. cerevisiae deletion strains, locus YMR129W, hits give low values",1
same,normalized growth,"S. cerevisiae deletion strains, locus YMR205C, strain PFK2, hits give low values",0.981
same,normalized growth,"S. cerevisiae deletion strains, locus YMR231W, strain pep5, hits give low values",1
same,normalized growth,"S. cerevisiae deletion strains, locus YNL071W, strain lat1, hits give low values",0.993
same,normalized growth,[6],0.975
same,normalized growth,"S. cerevisiae deletion strains, locus YNL209W, strain ssb2, hits give low values",0.993
same,normalized growth,"S. cerevisiae deletion strains, locus YNL248C, strain rpa49, hits give low values",1
same,normalized growth,"S. cerevisiae deletion strains, locus YNL322C, strain KRE1 (second series), hits give low values",1.01
same,normalized growth,"S. cerevisiae deletion strains, locus YNR049C, strain mso1, hits give low values",1
same,normalized growth,"S. cerevisiae deletion strains, locus YOR001W, strain rrp6, hits give low values",0.902
same,normalized growth,"S. cerevisiae deletion strains, locus YOR070C, strain gyp1, hits give low values",1.01
same,normalized growth,"S. cerevisiae deletion strains, locus YOR080W, strain dia2, hits give low values",0.98
same,normalized growth,"S. cerevisiae deletion strains, locus YOR083W, strain WHI5, hits give low values",0.966
same,normalized growth,"S. cerevisiae deletion strains, locus YOR106W, strain vam3, hits give low values",0.993
same,normalized growth,[7],0.993
same,normalized growth,"S. cerevisiae deletion strains, locus YOR265W, strain rbl2, hits give low values",0.998
same,normalized growth,"S. cerevisiae deletion strains, locus YOR270C, strain vph1, hits give low values",0.93
same,normalized growth,"S. cerevisiae deletion strains, locus YOR290C, strain snf2, hits give low values",1.01
same,normalized growth,"S. cerevisiae deletion strains, locus YPL051W, strain arl3, hits give low values",1.05
same,normalized growth,"S. cerevisiae deletion strains, locus YPL078C, strain atp4, hits give low values",1.01
same,normalized growth,"S. cerevisiae deletion strains, locus YPL106C, strain sse1, hits give low values",1.08
same,normalized growth,"S. cerevisiae deletion strains, locus YPL240C, strain hsp82, hits give low values",1
same,normalized growth,[8],1.01
O=C1CCO1,normalized growth,[1],0.984
same,normalized growth,[2],0.99
same,normalized growth,[3],0.999
same,normalized growth,[4],0.946
same,normalized growth,[5],0.942
same,normalized growth,[6],0.951
same,normalized growth,[7],0.996
same,normalized growth,[8],0.992
CC1(C)/C(=N/OC(=O)c2cccc(C(F)(F)F)c2)[C@]2(C)CCC1C2,normalized growth,[9],1.01
same,normalized growth,"S. cerevisiae deletion strains, locus YBR229C, strain ROT2, hits give low values",1.01
same,normalized growth,"S. cerevisiae deletion strains, locus YDL101C, strain DUN1, hits give low values",1.04
same,normalized growth,"S. cerevisiae deletion strains, locus YDL134C, strain PPH21, hits give low values",1
same,normalized growth,"S. cerevisiae deletion strains, locus YDR150W, strain NUM1, hits give low values",0.989
same,normalized growth,"S. cerevisiae deletion strains, locus YEL061C, strain CIN8, hits give low values",1.04
same,normalized growth,[10],0.996
same,normalized growth,"S. cerevisiae deletion strains, locus YGR229C, strain SMI1, hits give low values",0.999
same,normalized growth,[1],0.88
same,normalized growth,"S. cerevisiae deletion strains, locus YHR087W, strain rtc3, hits give low values",0.99
same,normalized growth,"S. cerevisiae deletion strains, locus YJR043C, strain POL32, hits give low values",0.978
same,normalized growth,"S. cerevisiae deletion strains, locus YJR075W, strain HOC1, hits give low values",0.979
same,normalized growth,"S. cerevisiae deletion strains, locus YKL190W, strain CNB1, hits give low values",1.01
same,normalized growth,"S. cerevisiae deletion strains, locus YLR039C, strain RIC1, hits give low values",0.977
same,normalized growth,"S. cerevisiae deletion strains, locus YLR058C, strain SHM2 (second series), hits give low values",1.01
same,normalized growth,"S. cerevisiae deletion strains, locus YLR085C, strain ARP6, hits give low values",1
same,normalized growth,"S. cerevisiae deletion strains, locus YLR262C, strain YPT6, hits give low values",0.964
same,normalized growth,"S. cerevisiae deletion strains, locus YML094W, strain GIM5, hits give low values",1.18 [resistant] (active)
same,normalized growth,"S. cerevisiae deletion strains, locus YMR219W, strain ESC1, hits give low values",0.987
same,normalized growth,"S. cerevisiae deletion strains, locus YMR263W, strain SAP30, hits give low values",0.967
same,normalized growth,"S. cerevisiae deletion strains, locus YMR307W, strain GAS1, hits give low values",0.741
same,normalized growth,[11],1.01
same,normalized growth,"S. cerevisiae deletion strains, locus YNL153C, strain GIM3, hits give low values",0.963
same,normalized growth,"S. cerevisiae deletion strains, locus YNL298W, strain CLA4 (second series), hits give low values",0.987
same,normalized growth,"S. cerevisiae deletion strains, locus YNL322C, strain KRE1, hits give low values",1.02
same,normalized growth,"S. cerevisiae deletion strains, locus YNR030W, strain Alg12, hits give low values",1.01
same,normalized growth,"S. cerevisiae deletion strains, locus YOL006C, strain TOP1, hits give low values",0.898
same,normalized growth,"S. cerevisiae deletion strains, locus YPL055C, strain LGE1, hits give low values",1
same,normalized growth,[12],1.01
same,normalized growth,"S. cerevisiae deletion strains, locus YPR135W, strain CTF4, hits give low values",1.06
same,normalized growth,"S. cerevisiae strains, strain wild type, hits give low values",0.999
NC(=NCCC[C@H](N)C(=O)O)NO,normalized growth,[9],1.03
same,normalized growth,"S. cerevisiae deletion strains, locus YAL040C, strain CLN3, hits give low values",1
same,normalized growth,"S. cerevisiae deletion strains, locus YCL061C, strain MRC1 (second series), hits give low values",1.01
same,normalized growth,"S. cerevisiae deletion strains, locus YDR363W, strain ESC2, hits give low values",1.02
same,normalized growth,"S. cerevisiae deletion strains, locus YER002W, strain NOP16, hits give low values",1.01
same,normalized growth,[10],1.02
same,normalized growth,[11],1
same,normalized growth,"S. cerevisiae deletion strains, locus YNL175C, strain NOP13, hits give low values",1
same,normalized growth,"S. cerevisiae deletion strains, locus YNL197C, strain WHI3, hits give low values",1.01
same,normalized growth,"S. cerevisiae deletion strains, locus YNL224C, strain SQS1, hits give low values",0.992
same,normalized growth,"S. cerevisiae deletion strains, locus YOR083W, strain WHI5 (second series), hits give low values",1.01
same,normalized growth,[12],1.01
